# Measurements reported in PubChem BioAssay.
# The source made the active and inactive calls.
# Tests used:
# [1] = system: PRMT1 (protein arginine N-methyltransferase 1); experiment: small molecules binding arginine methyltransferase PRMT1 – biochemical, small-molecule microarray, 635 nm fluorescence, primary screen (AID 1088); details: higher = more signal;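 note: binding of Prmt1 protein to compounds spotted on small-molecule microarray slides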
# [2] = growth effects on S. cerevisiae YJM789 – YJM789 clinical isolate, OD600, 24 h, basal, primary screen (AID 1089); details: higher = more signal, called active from +8 up or from −8 down;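 note: growth of clinical yeast isolate S. cerevisiae YJM 789 seeded 1000 cells per well; test concentration not given here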
# [3] = S. pombe growth modifiers, basal conditions – strain 972, OD600, 24 h, no modulator, primary screen (AID 1090);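 note: basal condition with compound alone and no growth modifier present; test concentration not given here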; details: S. pombe 972 growth, higher = more signal, called active from +8 up or from −8 down
# [4] = budding yeast growth modifiers under rapamycin – strain BY4716, OD600, 96 h, primary screen (AID 1091); note: test concentration not given here; details: S. cerevisiae BY4716 + rapamycin, higher = more signal, called active from +8 up or from −8 down
# [5] = molecular target: Torsin-1A-interacting protein 2 (Homo sapiens) (UniProt Q8NFQ8); experiment: small molecules binding lysate-expressed LULL1 – cell lysate, human LULL1 lysate, 635/667 nm fluorescence, primary screen (AID 1092); details: small-molecule microarray, hLULL1 lysate binding, 635 nm fluorescence; higher = more signal;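 note: probe is lysate of COS7 cells overexpressing human LULL1; score merges per-feature 667 nm fluorescence with signal-to-noise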
# [6] = optical density change of DRC41 E. coli – strain DRC41, OD650, 24 h, E. coli filamentation project, primary screen (AID 1093);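 note: MC1000 strain lacking acrAB efflux and sulA so SOS filamentation is blocked; test concentration not given here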; details: E. coli DRC41 growth, higher = more signal, called active from +8 up or from −8 down
# [7] = probe aLefty2 binding to arrayed compounds – biochemical, biotinylated probe, 635/667 nm fluorescence, primary screen (AID 1094); details: small-molecule microarray, higher = more signal;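 note: score merges spot fluorescence near 667 nm with spot signal-to-noise ratio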
# [8] = system: Noggin (protein binding on small-molecule microarray); experiment: small molecules binding Noggin protein – biochemical, 635/667 nm fluorescence, primary screen (AID 1095); details: 635 nm fluorescence, higher = more signal;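 note: score merges 667 nm feature fluorescence with signal to noise over triplicate slides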
# [9] = molecular target: Neurogenic locus notch homolog protein 3 (Homo sapiens) (UniProt Q9UM47); experiment: small molecules binding NOTCH3 protein – biochemical, 635/667 nm fluorescence, primary screen (AID 1096); details: small-molecule microarray, 635 nm fluorescence, higher = more signal
# [10] = probe aEGFR binding to arrayed compounds – biochemical, biotinylated probe, 635/667 nm fluorescence, primary screen (AID 1097); details: small-molecule microarray, higher = more signal;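 note: probe is a biotinylated anti-EGFR antibody binding compounds printed on slides; score combines fluorescence near 667 nm and signal to noise of each spot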
# Chain of Torsin-1A-interacting protein 2 (Homo sapiens) (Q8NFQ8 whole entry, looked up): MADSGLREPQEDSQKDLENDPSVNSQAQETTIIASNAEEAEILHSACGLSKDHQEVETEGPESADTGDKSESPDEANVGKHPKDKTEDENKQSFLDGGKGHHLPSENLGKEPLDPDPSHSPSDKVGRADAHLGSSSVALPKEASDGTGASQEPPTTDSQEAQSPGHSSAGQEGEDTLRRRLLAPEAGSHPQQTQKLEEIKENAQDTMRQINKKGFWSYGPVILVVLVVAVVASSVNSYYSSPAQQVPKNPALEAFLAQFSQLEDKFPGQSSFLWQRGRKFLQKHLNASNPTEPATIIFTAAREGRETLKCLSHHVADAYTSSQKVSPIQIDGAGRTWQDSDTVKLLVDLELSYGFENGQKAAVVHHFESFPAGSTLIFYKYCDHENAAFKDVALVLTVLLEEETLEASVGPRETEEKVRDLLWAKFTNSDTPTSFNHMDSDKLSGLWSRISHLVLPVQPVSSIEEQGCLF
# Chain of Neurogenic locus notch homolog protein 3 (Homo sapiens) (Q9UM47 whole entry, looked up): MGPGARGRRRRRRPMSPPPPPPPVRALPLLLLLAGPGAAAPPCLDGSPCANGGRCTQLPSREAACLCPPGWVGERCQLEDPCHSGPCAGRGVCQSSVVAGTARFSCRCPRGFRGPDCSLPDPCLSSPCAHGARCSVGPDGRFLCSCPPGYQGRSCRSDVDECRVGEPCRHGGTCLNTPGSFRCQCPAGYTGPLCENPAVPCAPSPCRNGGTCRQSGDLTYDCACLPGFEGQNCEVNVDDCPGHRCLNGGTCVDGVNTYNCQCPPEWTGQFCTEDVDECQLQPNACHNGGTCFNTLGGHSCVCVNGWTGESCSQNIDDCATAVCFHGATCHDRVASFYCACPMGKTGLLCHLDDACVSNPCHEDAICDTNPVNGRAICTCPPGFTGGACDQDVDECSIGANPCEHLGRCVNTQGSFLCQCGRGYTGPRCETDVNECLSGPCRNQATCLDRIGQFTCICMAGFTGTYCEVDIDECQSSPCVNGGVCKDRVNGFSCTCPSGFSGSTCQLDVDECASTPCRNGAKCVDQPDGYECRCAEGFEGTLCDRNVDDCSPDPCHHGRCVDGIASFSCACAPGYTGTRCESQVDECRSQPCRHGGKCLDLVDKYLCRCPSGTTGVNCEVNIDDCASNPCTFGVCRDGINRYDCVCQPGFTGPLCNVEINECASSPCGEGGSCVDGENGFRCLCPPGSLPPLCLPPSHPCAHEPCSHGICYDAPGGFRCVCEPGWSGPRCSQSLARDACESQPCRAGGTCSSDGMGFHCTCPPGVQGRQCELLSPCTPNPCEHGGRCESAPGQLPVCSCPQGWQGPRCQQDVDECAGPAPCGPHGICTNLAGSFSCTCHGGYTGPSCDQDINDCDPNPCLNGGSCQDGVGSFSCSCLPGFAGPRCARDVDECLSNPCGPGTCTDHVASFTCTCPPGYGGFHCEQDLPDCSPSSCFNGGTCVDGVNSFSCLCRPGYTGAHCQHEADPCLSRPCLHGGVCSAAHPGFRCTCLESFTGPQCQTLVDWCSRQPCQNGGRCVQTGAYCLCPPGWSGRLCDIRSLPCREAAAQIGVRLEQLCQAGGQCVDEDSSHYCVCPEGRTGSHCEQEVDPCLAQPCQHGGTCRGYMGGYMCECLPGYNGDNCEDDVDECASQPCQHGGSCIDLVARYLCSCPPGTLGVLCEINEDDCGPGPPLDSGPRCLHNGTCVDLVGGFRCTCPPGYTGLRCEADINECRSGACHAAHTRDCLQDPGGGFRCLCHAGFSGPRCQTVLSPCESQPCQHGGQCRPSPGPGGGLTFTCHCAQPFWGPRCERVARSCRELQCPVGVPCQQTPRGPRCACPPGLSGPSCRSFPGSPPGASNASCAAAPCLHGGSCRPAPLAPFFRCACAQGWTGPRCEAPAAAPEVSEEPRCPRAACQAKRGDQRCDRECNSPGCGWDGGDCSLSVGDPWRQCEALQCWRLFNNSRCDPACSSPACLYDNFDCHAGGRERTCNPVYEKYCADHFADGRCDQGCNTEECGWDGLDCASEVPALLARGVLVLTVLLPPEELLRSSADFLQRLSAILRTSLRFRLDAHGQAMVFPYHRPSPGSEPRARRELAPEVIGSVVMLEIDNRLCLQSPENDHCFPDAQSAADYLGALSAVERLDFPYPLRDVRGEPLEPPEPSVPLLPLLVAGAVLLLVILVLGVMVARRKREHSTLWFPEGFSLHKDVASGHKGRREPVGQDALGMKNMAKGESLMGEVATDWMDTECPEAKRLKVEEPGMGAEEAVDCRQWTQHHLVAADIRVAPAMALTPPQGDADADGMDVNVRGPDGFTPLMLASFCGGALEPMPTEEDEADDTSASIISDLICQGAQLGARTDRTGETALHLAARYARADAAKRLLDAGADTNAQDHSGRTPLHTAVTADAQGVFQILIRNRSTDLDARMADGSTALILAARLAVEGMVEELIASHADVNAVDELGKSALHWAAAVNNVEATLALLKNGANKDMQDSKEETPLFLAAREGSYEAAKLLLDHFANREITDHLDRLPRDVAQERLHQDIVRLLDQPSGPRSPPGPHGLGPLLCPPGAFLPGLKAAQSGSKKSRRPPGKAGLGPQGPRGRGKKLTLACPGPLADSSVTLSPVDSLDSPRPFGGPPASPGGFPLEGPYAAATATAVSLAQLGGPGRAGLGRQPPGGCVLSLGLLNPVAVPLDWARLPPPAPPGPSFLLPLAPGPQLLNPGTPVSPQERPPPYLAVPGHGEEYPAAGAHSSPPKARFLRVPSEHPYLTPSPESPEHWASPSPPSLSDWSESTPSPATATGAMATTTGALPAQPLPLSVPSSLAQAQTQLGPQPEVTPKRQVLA
Compound,composite z-score [1],z-score [2],z-score [3],z-score [4],composite z-score [5],z-score [6],composite z-score [7],composite z-score [8],composite z-score [9],composite z-score [10]
CC(C)=CCCC(C)=CCON=C1[C@H]2CCn3c(=O)n(Cc4cc5c(cc4Cl)OCO5)c(=O)n3[C@H]2[C@H](O)[C@@H]2O[C@H]12,-0.477,0.175 (inactive),-0.105 (inactive),0.545 (inactive),-0.658,-0.996 (inactive),0.0392,0.482,0.554,0.112
CO[C@H]([C@@H](C)[C@H](OC)c1ccccc1)[C@H](C)[C@@H](OC)[C@H](C)C(C)=O,-0.694,0.474 (inactive),-0.0357 (inactive),-0.175 (inactive),-0.391,0.243 (inactive),-0.0159,-0.233,-0.177,-0.0996
O=C1C2C=CC(C(O)c3ccc([N+](=O)[O-])cc3)N(Nc3ccc([N+](=O)[O-])cc3)C2C(=O)N1c1ccccc1 (stereo not given),1.46,0.664 (inactive),1.53 (inactive),3.26 (inactive),3.28,-0.956 (inactive),0.198,-0.238,1.04,0.387
CCOC(=O)C1=CC[C@H]2C(=O)N(CC)C(=O)[C@@H]12,0.863,-0.348 (inactive),1.77 (inactive),0.816 (inactive),1.08,-0.233 (inactive),-0.181,0.344,1,0.125
CCOC(=O)[C@H](Cc1ccccc1)NC(=O)CCC1CC(OC(=O)NCc2ccc3c(c2)OCO3)CC2(CCCC(COC(=O)NCc3ccccc3)O2)O1 (stereo not given in full),1.06,0.284 (inactive),0.158 (inactive),0.942 (inactive),1.27,0.641 (inactive),-0.0174,0.573,0.941,-0.0084
O=C1[C@H]2[C@H]3[C@H](O)[C@H](O)CC(=NO[C@@H]4O[C@H](CO)[C@@H](O)[C@H](O)[C@H]4O)[C@@H]3CC[C@H]2C(=O)N1Cc1ccc2c(c1)OCO2,0.843,-0.0622 (inactive),0.374 (inactive),0.35 (inactive),1.55,-0.244 (inactive),-0.0991,0.388,0.786,-0.0007
O=C1O[C@@H](c2ccccc2)[C@@H](c2ccccc2)N2[C@@H](c3ccc(O)cc3)[C@]3(C(=O)Nc4ccccc43)[C@@H](C(=O)O)[C@H]12,1.24,0.462 (inactive),-0.253 (inactive),-0.408 (inactive),2.45,1.14 (inactive),-0.0753,-0.335,0.166,-0.041
CC(=O)OC[C@H]1O[C@@H](ON=C(C)CCN2CCc3nc(-c4ccccc4)c(-c4ccccc4)cc3C2)[C@H](OC(C)=O)[C@@H](OC(C)=O)[C@@H]1OC(C)=O,1.51,0.0264 (inactive),-1.03 (inactive),-3.53 (inactive),2.27,-0.395 (inactive),0.0754,0.591,1.09,0.0291
CC(C)[C@H](NC(=O)OC(C)(C)C)[C@@H](O)CC(=O)OC(C)(C)C,-1.84,-0.0351 (inactive),-0.379 (inactive),0.596 (inactive),-1.63,-0.809 (inactive),-0.22,-0.531,-0.904,-0.29
COc1ccc(O[C@H]2C=C[C@@H](c3ccccc3)O[C@@H]2COC(=O)CCC(C)=NO[C@@H](C)c2cc(-c3c(C)cc(C)cc3C)no2)cc1,-0.225,-0.843 (inactive),1.09 (inactive),-0.159 (inactive),-0.687,-0.312 (inactive),-0.219,-0.916,-2.17,-0.214
CC(C)[C@@H](OCc1ccccc1)[C@H](C)C=NOC[C@@H](C)[C@H](OCc1ccccc1)C(C)C,0.341,0.0268 (inactive),0.893 (inactive),0.338 (inactive),-0.218,0.413 (inactive),-0.0862,0.367,0.421,-0.0234
COC(=O)[C@H]1COC(c2ccc(OCCCO)cc2)=N1,-0.152,-0.488 (inactive),-0.888 (inactive),-0.606 (inactive),3.59,0.332 (inactive),0.267,-0.37,-0.607,-0.0947
COc1ccc(O[C@H]2C=C[C@@H](c3ccccc3)O[C@@H]2CON=C[C@@H](C)[C@H](OCc2ccccc2)C(C)C)cc1,-0.28,0.706 (inactive),-0.564 (inactive),0.314 (inactive),-1.14,-0.349 (inactive),-0.235,-0.347,-1.27,-0.241
CC(CCN1CCc2nc(-c3ccccc3)c(-c3ccccc3)cc2C1)=NO[C@@H](C)c1cn([C@H](CO)Cc2ccccc2)nn1,0.747,-2.46 (inactive),-2.24 (inactive),-4.45 (inactive),0.272,-0.966 (inactive),-0.037,0.549,-0.474,-0.0172
C[C@H](c1ccccc1)N1C(=O)[C@H]2[C@H]3[C@H](O)[C@H](O)CC(=O)[C@@H]3CC[C@H]2C1=O,0.27,-0.228 (inactive),-0.522 (inactive),-0.478 (inactive),0.685,-0.417 (inactive),-0.226,0.245,0.419,0.221
O=C1[C@H]2[C@H]3[C@H](O)[C@H](O)CC(=NOCc4ccccc4)[C@@H]3CC[C@H]2C(=O)N1Cc1ccccc1,0.0044,-0.132 (inactive),-0.176 (inactive),-1.41 (inactive),0.577,0.263 (inactive),-0.21,0.656,0.797,-0.0828
Cn1c(=O)n2n(c1=O)[C@H]1[C@H](O)[C@@H]3O[C@@H]3C(=NOC[C@@H](O)COCc3ccco3)[C@H]1CC2,0.188,0.0859 (inactive),0.171 (inactive),-0.36 (inactive),0.14,-0.0342 (inactive),-0.171,0.426,0.775,0.0574
CC(C)(C)N1C(=O)[C@H]2[C@H]3[C@H](O)[C@H](O)CC(=NOCc4ccccc4)[C@@H]3CC[C@H]2C1=O,0.966,-1.86 (inactive),-0.752 (inactive),-0.715 (inactive),1.16,-0.207 (inactive),-0.0574,0.524,0.63,0.328
CCOC(=O)NN=C1C[C@@H](O)[C@@H](O)[C@@H]2[C@@H]3C(=O)N(CC)C(=O)[C@@H]3CC[C@@H]12,0.268,-0.846 (inactive),0.0572 (inactive),-0.293 (inactive),1.31,-0.319 (inactive),-0.176,0.299,0.905,0.0082
CC(C)(C)OC(=O)CC[C@]1(C(=O)NCc2ccccc2)N=C(c2ccc(OCCCO)cc2)O[C@H]1c1ccccc1,1.55,-0.105 (inactive),0.851 (inactive),1.64 (inactive),3.71,0.0596 (inactive),-0.0354,0.798,0.97,-0.123
CO[C@H]1COC(=O)CC=C[C@H](C)[C@@H](NS(=O)(=O)c2ccc(C)cc2)COC(=O)CC=C[C@@H]1C,0.855,-3.93 (inactive),-2.23 (inactive),-2.35 (inactive),-0.716,-1.11 (inactive),-0.118,0.659,0.66,-0.12
COC(=O)[C@]1(CO)N=C(c2ccc(OCCCO)cc2)O[C@@H]1c1ccccc1N=[N+]=[N-],1.53,-0.726 (inactive),-0.683 (inactive),-1.12 (inactive),3.19,0.269 (inactive),-0.0639,1.82,0.298,-0.162
C=C(/C(=C/C[C@H](OC(C)=O)c1ccc(OCCO)cc1)c1cnc2ccccc2c1)C(C)C,1.44,-1.75 (inactive),-2.26 (inactive),-1.03 (inactive),1.67,1.19 (inactive),-0.062,1.58,1.1,-0.204
O=C1[C@H]2[C@H]3[C@H](O)[C@H](O)CC(=NOC[C@@H](O)COCc4ccco4)[C@@H]3CC[C@H]2C(=O)N1c1ccc(F)cc1F,0.601,-0.236 (inactive),0.0766 (inactive),-1.25 (inactive),-1.34,0.363 (inactive),-0.223,1.01,0.0986,-0.0828
O=C1C[C@@H](O)[C@@H](O)[C@@H]2[C@@H]3C(=O)N(c4ccc(F)cc4F)C(=O)[C@@H]3CC[C@@H]12,0.306,-0.168 (inactive),-0.413 (inactive),-0.0694 (inactive),0.662,0.315 (inactive),0.0424,0.438,0.65,-0.109
C#CCCCON=C1C[C@@H](O)[C@@H](O)[C@@H]2[C@@H]3C(=O)N([C@@H](C)c4ccccc4)C(=O)[C@@H]3CC[C@H]12,0.37,0.45 (inactive),0.347 (inactive),-0.418 (inactive),0.773,0.229 (inactive),0.0008,0.573,0.999,0.207
CCCNC(=O)OC[C@H]1O[C@H](CCON=C2[C@H]3CCn4c(=O)n(-c5ccccc5)c(=O)n4[C@H]3[C@H](O)[C@@H]3O[C@H]23)C=C[C@@H]1Oc1ccc(OC)cc1,0.615,-0.285 (inactive),0.0063 (inactive),-0.0824 (inactive),0.507,0.317 (inactive),-0.234,0.388,0.242,-0.253
COC(=O)CC=C[C@@H](C)[C@@H](C=NO[C@@H](C)c1cc(-c2c(C)cc(C)cc2C)no1)OC,-1.43,-0.0365 (inactive),-0.875 (inactive),0.599 (inactive),-1.2,-0.622 (inactive),-0.047,-0.119,-0.75,-0.419
CCCCc1nc2c(c3c1C[C@H](C)OC3)CN(CCC(C)C)CC2,1.49,-0.147 (inactive),-1.52 (inactive),-1.07 (inactive),2,0.567 (inactive),-0.114,0.582,1.11,-0.0627
